Several values for one entry are separate records, joined by “and”; a condition that tells them apart may be missing. Equal values may be shown once. Records with an inconclusive call do not appear. A structure can be active in one record and inactive in another. Activity calls are given as the source filed them. The call rests on the fitted dose curve; in most records, active means well fitted curve in the direction sought with a large enough effect; inconclusive means small, poorly fitted or top-dose-only effect, or another doubt; inactive means no such curve, though single readings can be large; an effect the other way counts as inactive or inconclusive.

The source of these data is PubChem BioAssay (NCATS).

A short description of test [1]: Identifying Small Molecule Inhibitors of Pancreatic Cancer Stem Cells (SN12C, Spheroid) (AID 1259360). Further: potency means the concentration at half of the fitted maximal effect. The conditions noted are these: Potency: SN12C spheroid viability. The method, boiled down:
(§1)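 Pre-formed 14-day tumor spheroids or adherent cells dosed and incubated 48 h, 37C, 5% CO2. Viability assessed by CellTiter-Glo.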

Test [2] is described as follows: Identifying Small Molecule Inhibitors of Pancreatic Cancer Stem Cells (A278, Adherent) (AID 1259361). Further: nearly all actives have a fitted effect of over 35% in size. An outline of the steps: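 Adherent (2D) versus sphere (3D) formats; spheres generated 14 d in SCM beforehand. Compound transferred by pin tool after 4 h, 48 h incubation, CellTiter-Glo endpoint.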
Test [3] in a line: P-glycoprotein substrates identified in KB-8-5-11 adenocarcinoma cell line, qHTS therapeutic library screen (AID 1346987). Further: nearly all actives have a fitted effect of over 65% in size. Further: potency means the concentration at half of the fitted maximal effect. An outline of the steps: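 P-gp-mediated resistance screen: KB-8-5-11 cells treated 72 h with compounds in dose-response. CellTiter-Glo viability.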
In general terms: Quantitative high-throughput screening tests each substance at several concentrations.

Test [4] is described as follows: NS1 protein of Zika virus - qHTS assay to identify small molecule inhibitors in human HEK 293 cells (AID 1347053). Further: nearly all actives have a fitted effect of over 55% in size. Further: potency means the concentration at half of the fitted maximal effect. An outline of the steps:
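Following 20 h seeding, HEK 293 cells took compound, then 1 h later ZIKV MR766 (MOI = 0.5). Incubation ran 24 h at 37 C before TR-FRET detection of NS1; a drop in signal indicates inhibition.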

A short description of test [5]: qHTS of pediatric cancer cell lines to identify multiple opportunities for drug repurposing: Primary screen for TC32 cells (AID 1347089). Further: nearly all actives have a fitted effect of over 60% in size. Further: potency means the concentration at half of the fitted maximal effect. An outline of the steps: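 A viability screen of TC32 cells was run over 48 h, with primary MIPE doses spanning 0.78 nM–46 µM and NPC doses 0.59 nM–46 µM. ATP luminescence (CellTiter-Glo) served as the read-out.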
Test [6] can be described thus: qHTS of pediatric cancer cell lines to identify multiple opportunities for drug repurposing: Primary screen for DAOY cells (AID 1347090). Further: potency means the concentration at half of the fitted maximal effect; nearly all actives have a fitted effect of over 55% in size. An outline of the steps:
(§2)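 Cell viability, CellTiter-Glo luminescence; 500-1,000 cells/well, 8- or 11-point titration, 48 h compound exposure at 37 degrees C, 5% CO2. Controls: DMSO neutral, bortezomib 2.3 µM final as positive.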

The nature of test [7]: qHTS of pediatric cancer cell lines to identify multiple opportunities for drug repurposing: Primary screen for SJ-GBM2 cells (AID 1347091). Further: potency means the concentration at half of the fitted maximal effect. An outline of the steps: as §2
Test [8] can be described thus: qHTS of pediatric cancer cell lines to identify multiple opportunities for drug repurposing: Primary screen for A673 cells (AID 1347092). Further: potency means the concentration at half of the fitted maximal effect; nearly all actives have a fitted effect of over 45% in size. An outline of the steps:
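Titration-based qHTS on A673 cells: MIPE compounds spanned 11 points (0.78 nM to 46 µM final), NPC compounds 8 points (0.59 nM to 46 µM final). Viability after 48 h was measured by ATP luminescence.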

A short description of test [9]: qHTS of pediatric cancer cell lines to identify multiple opportunities for drug repurposing: Primary screen for SK-N-MC cells (AID 1347093). Further: potency means the concentration at half of the fitted maximal effect. An outline of the steps: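 Metabolically active cells were quantified by ATP-dependent luminescence (CellTiter-Glo, 15 min at room temperature) following 48 h treatment. Cells had been plated at 500-1,000 per well and settled for 5 h beforehand.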

Test [10] in a line: qHTS of pediatric cancer cell lines to identify multiple opportunities for drug repurposing: Primary screen for NB-EBc1 cells (AID 1347095). Further: potency means the concentration at half of the fitted maximal effect. An outline of the steps: (§3)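 Primary screen of approved and investigational compounds on cells in growth media at 37 degrees C, 5% CO2. MIPE set at 11-point and NPC set at 8-point dilutions; viability scored by ATP-based luminescence at 48 hours.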

Test [11] in a line: P-glycoprotein substrates identified in KB-3-1 adenocarcinoma cell line, qHTS therapeutic library screen (AID 1346986). Further: nearly all actives have a fitted effect of over 60% in size. An outline of the steps:
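Counter-screen: cherry-picked hits retested in the KB pair and in HEK-293 pcDNA/MDR-19 cells ± tariquidar. Primary screen used 72 h CellTiter-Glo viability in KB-3-1 and KB-8-5-11.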

The nature of test [12]: Identifying Small Molecule Inhibitors of Pancreatic Cancer Stem Cells (Panc1, Adherent) (AID 1259362). Further: potency means the concentration at half of the fitted maximal effect. As to conditions: Potency: viability. The method, boiled down: as §1
The nature of test [13]: qHTS of pediatric cancer cell lines to identify multiple opportunities for drug repurposing: Primary screen for BT-37 cells (AID 1347094). Further: potency means the concentration at half of the fitted maximal effect. An outline of the steps:
as §3

As to `Cc1cc(Nc2cc(N3CCN(C)CC3)nc(C=Cc3ccccc3)n2)n[nH]1`, the Potency result in [1] was “inactive”. Also, the IC50 (viability decrease) in [2] was 2.35 µM (active). For the same compound, the Potency was 6.05 µM (active) in [3]; 21.5 µM (active) in test [4]; 6.02 µM (active) in test [5]; 42.9 µM (active) in test [6]; 13.6 µM (active) in test [7]; 10.8 µM (active) in [8]. In addition, the results for the Potency in test [9] and in [10] were 1.52 µM (active) and 4.29 µM (active), respectively.
In the case of `C=C1C(=CC=C2CCCC3(C)[C@@H]([C@H](C)C=CC=CC(O)(CC)CC)CC[C@@H]23)C[C@@H](O)C[C@@H]1O` (some centres undefined), the Potency in test [1] was 18.7 µM (active); in test [6], 23.5 µM (active); in [7], 20.9 µM (active); in [8] it was 18.7 µM (active); in test [9], 6.62 µM (active); in test [10], 18.7 µM (active). In addition, the Potency result in [11], in [4] and in [5] was “inactive” in each case.
Take `CC[C@@H]1C(=O)N(C)c2cnc(Nc3ccc(C(=O)NC4CCC(N5CCN(CC6CC6)CC5)CC4)cc3OC)nc2N1C(C)C` (some centres undefined): the IC50 (viability decrease) in [2] was 0.0209 µM (active). For the same compound, the Potency in test [12] is 0.0105 µM (active); in test [3], 372 nM (active) and 326 nM (active) and 231 nM (active); in [4] it was 0.105 µM (active); in test [5] it was 0.37 µM (active); in test [6], 0.0743 µM (active); in test [9], 0.148 µM (active). Besides, the results for the Potency in [13] and in [10] were 2.43 µM (active) and 0.332 µM (active), respectively.
Regarding `NC(=O)Nc1cc(-c2cccc(F)c2)sc1C(=O)N[C@H]1CCCNC1`, the IC50 (viability decrease) in test [2] is 1.05 µM (active). Besides, the Potency in test [12] is 1.48 µM (active); in test [3], 14.8 µM (active) and 7.31 µM (active); in test [4], 0.264 µM (active); in test [5] it was 2.34 µM (active); in test [6] it was 1.87 µM (active); in [8], 0.187 µM (active). Further, the Potency in [13] is 0.485 µM (active); in test [10], 0.296 µM (active).
On to `CC(C)(C)c1cc(NC(=O)Nc2ccc(-c3cn4c(n3)sc3cc(OCCN5CCOCC5)ccc34)cc2)no1`, for which, in [2], the IC50 (viability decrease) was 10.5 µM (active). The Potency result in test [3], in [4] and in test [5] was “inactive” throughout. Also, the results for the Potency in [7] and in test [10] were 14.8 µM (active) and 16.6 µM (active), respectively.
Consider `CS(=O)(=O)N1CCN(Cc2cc3nc(-c4cccc5[nH]ncc45)nc(N4CCOCC4)c3s2)CC1`, for which the IC50 (viability decrease) in test [2] was 0.372 µM (active). Further, the Potency in test [12] is 0.59 µM (active); in [3] it was 2.91 µM (active); in test [4], 4.69 µM (active); in test [5], 0.829 µM (active); in [7] it was 0.372 µM (active); in test [8], 4.69 µM (active). In addition, the Potency in [9] was 0.0418 µM (active); in [13], 6.85 µM (active); in test [10] it was 0.833 µM (active).
`Nc1cc(C(F)(F)F)c(-c2cc(N3CCOCC3)nc(N3CCOCC3)n2)cn1`: the IC50 (viability decrease) in test [2] was 0.662 µM (active). Also, the Potency in test [12] is 1.87 µM (active); in [3], 469 nM (active) and 1.16 µM (active); in test [5] it was 2.62 µM (active); in [6], 0.372 µM (active); in [7], 0.296 µM (active); in test [8] it was 0.235 µM (active). Further, the Potency is 0.0296 µM (active) in test [9], 1.53 µM (active) in [13] and 0.166 µM (active) in test [10].
For the compound `Nc1nc(Nc2ccc(S(N)(=O)=O)cc2)nn1C(=O)c1c(F)cccc1F`, the IC50 (viability decrease) in [2] is 2.64 µM (active). The Potency in test [3] was 10.5 µM (active) and 7.31 µM (active); in test [4], 18.7 µM (active); in [5], 14.7 µM (active); in test [6] it was 11.8 µM (active); in test [7] it was 3.72 µM (active); in [8], 2.96 µM (active). The Potency was 15.3 µM (active) in [13] and 5.26 µM (active) in test [10].
Turning to `Cc1[nH]c2ccccc2c1CCNCc1ccc(C=CC(=O)NO)cc1`, in test [2], the IC50 (viability decrease) is 0.118 µM (active). Also, the Potency was 0.148 µM (active) in test [12]; 0.935 µM (active) in test [3]; 1.65 µM (active) in test [5]; 0.469 µM (active) in test [6]; 0.148 µM (active) in test [7]; 0.148 µM (active) in [8]. Further, the values for the Potency in [9] and in [10] were 0.148 µM (active) and 0.372 µM (active), respectively.
Take `Cc1nc2cnc3ccc(C#Cc4cccnc4)cc3c2n1-c1ccc(C(C)(C)C#N)cc1`: the IC50 (viability decrease) in test [2] was 0.187 µM (active). Besides, the Potency entry in test [11] is “inactive”. Further, the Potency in test [3] is 37.2 nM (active) and inactive; in [4] it was 0.935 µM (active); in test [5], 0.33 µM (active); in test [6], 0.118 µM (active); in test [8], 0.0093 µM (active); in [9] it was 0.0469 µM (active). Further, the Potency in test [10] is 0.833 µM (active).
Turning to `Fc1cc(-c2cccc3ncc(-c4cnn(C5CCNCC5)c4)nc23)cc(F)c1CN1CCOCC1`, the IC50 (viability decrease) in test [2] was 20.9 µM (active). Moreover, the Potency is 20.9 µM (active) and 20.6 µM (active) in test [3]; 20.9 µM (active) in test [4]; 16.6 µM (active) in test [7]; 18.7 µM (active) in test [8]; 14.8 µM (active) in [9]; 24.3 µM (active) in test [13].
Consider `O=c1[nH]nc(Sc2ncc([N+](=O)[O-])s2)n1-c1ccc2c(c1)OCCO2`, for which the IC50 (viability decrease) in [2] is 26.4 µM (active). Further, the Potency was 18.7 µM (active) in test [3]; 9.35 µM (active) in test [4]; 9.35 µM (active) in [6]; 9.35 µM (active) in [9]; 21.7 µM (active) in [13]; 2.64 µM (active) in test [10]. Moreover, the Potency entry in test [5] is “inactive”.
As to `CC(C)[C@H](C(=O)Nc1ccc(C(=O)NO)cc1)c1ccccc1`, the IC50 (viability decrease) in test [2] is 0.833 µM (active). The Potency in test [12] is 0.418 µM (active); in [5], 3.3 µM (active); in [6], 1.87 µM (active); in test [7] it was 0.59 µM (active); in test [9], 0.469 µM (active); in test [13] it was 2.17 µM (active). The Potency in test [10] is 0.526 µM (active).
For `O=C(O)c1ccc2cc(-c3ccc(O)c(C45CC6CC(CC(C6)C4)C5)c3)ccc2c1`, in test [2], the IC50 (viability decrease) is 0.935 µM (active). The Potency is 0.59 µM (active) in test [4]; 0.469 µM (active) in test [6]; 0.148 µM (active) in test [7]; 0.372 µM (active) in test [9]; 0.863 µM (active) in [13]; 0.209 µM (active) in [10].
With `CC[C@@H]1C(=O)N(C)c2cnc(Nc3ccc(C(=O)NC4CCN(C)CC4)cc3OC)nc2N1C1CCCC1`, in test [2], the IC50 (viability decrease) was 0.0132 µM (active). Moreover, the Potency in test [12] was 0.0093 µM (active); in test [3], 0.418 µM (active); in [4], 0.0332 µM (active); in [5], 0.234 µM (active); in [7], 0.0372 µM (active); in [8] it was 0.0372 µM (active). For the same compound, the values for the Potency in test [13] and in test [10] were 0.172 µM (active) and 0.148 µM (active), respectively.
For the compound `C[C@@H](Oc1cc(-n2cnc3ccc(CN4CCN(C)CC4)cc32)sc1C(N)=O)c1ccccc1C(F)(F)F`, the IC50 (viability decrease) in [2] is 0.0187 µM (active). The Potency in test [12] was 0.0037 µM (active); in test [3], 0.118 µM (active); in test [4], 0.059 µM (active); in [5] it was 0.294 µM (active); in [7], 0.0296 µM (active); in test [8], 0.0743 µM (active). For the same compound, the figures for the Potency in test [9], in test [13] and in test [10] were 0.105 µM (active), 0.153 µM (active) and 0.0469 µM (active), respectively.
